SW480 rerep = DNA re-replication induction in SW480 cells. SW480 DNA re-replication, Hoechst DNA content imaging, 48 h. hit rate 1.8% among 340,000. Potency, µM (titrated, usually from 46.1 µM), most hits filed as activators; further: nearly all actives have a fitted effect of over 55% in size
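Compounds, transferred as 23 nL by pin tool, were incubated with cells for 48 hr; DNA content per nucleus was then quantified by Hoechst staining and fluorescence plate imaging.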
KB-3-1 tox = KB-3-1 parental cell cytotoxicity. KB-3-1 viability, CellTiter-Glo ATP luminescence, 72 h. Potency, µM (doses to about 46.1 µM), most hits filed as cytotoxic. hit rate 1.4% among 400,000; further: nearly all actives have a fitted effect of over 60% in size
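Cytotoxicity measured as CellTiter-Glo luminescence after 72 h at 37 C. Compound titrations were pinned onto drug-naive KB-3-1 parental adenocarcinoma cells grown in DMEM with 10% FBS, and normalized data fitted to concentration-response curves.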
MCF10A rerep = induces DNA re-replication in MCF 10a normal breast cells | MCF 10A DNA re-replication, Hoechst nuclear intensity, 48 h | Potency, µM (highest dose often 46.1 µM), usual class: activators | hit rate 2.9% among 350,000; further: nearly all actives have a fitted effect of over 50% in size
PINK1 expr mod = modulators of PINK1 expression | AID 624263 | PINK1 immunofluorescence, high-content cytometry, 24 h | Potency, µM (highest dose often 76.6 µM), most hits filed as activators | hit rate 0.2% among 410,000; active means well fitted activation curve with a large enough effect; inconclusive means small, poorly fitted or top-dose-only effect; cell line not stated here; further: nearly all actives have a fitted effect of over 65% in size
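Fluorescence from anti-PINK1 antibody, together with nuclear and cell stains, was scanned on a laser-scanning cytometer. Before staining, stable-line cells were incubated 24 hours with compounds at 5 concentrations; primary antibody 12 h at 10 degrees C.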
KB-V1 MDR tox = kills drug-selected multidrug resistant KB-V1 cells. KB-V1 MDR cells viability, CellTiter-Glo, 72 h. Potency, µM (series often up to 46.1 µM), most hits filed as cytotoxic. hit rate 3.4% among 400,000. AID 1347076; further: nearly all actives have a fitted effect of over 60% in size
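qHTS viability screen in drug-selected KB-V1 MDR cells: 72 h compound treatment at 37 degrees C, ATP luminescence end point.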
Each line names hits and unclear results; the compound was inactive in the other large screens; ! = not active in a repeat. In the library only some 6.7% were active in any assay of this set; here they are far more common. Unless noted, the call rests on the fitted dose curve; in most records, active means well fitted curve in the direction sought with a large enough effect; inconclusive means small, poorly fitted or top-dose-only effect, or another doubt; inactive means no such curve, though single readings can be large; an effect the other way counts as inactive or inconclusive.

CN(C)S(=O)(=O)c1cccc(NC(=O)CCNC(=O)Nc2ccccc2)c1	none
COc1ccc(-n2c(CCNC(=O)c3ccccc3C(F)(F)F)nnc2SC)cc1	none (no result: SW480 rerep, KB-3-1 tox, MCF10A rerep, KB-V1 MDR tox)
COc1ccccc1CNc1nc(NCc2ccccc2F)c2sccc2n1	KB-3-1 tox inconclusive, PINK1 expr mod inconclusive, KB-V1 MDR tox 18.4µM (no result: SW480 rerep, MCF10A rerep)
Cc1ccc(OCCNC(=O)[C@H]2O[C@@H](n3ccc(N)nc3=O)[C@H](O)[C@@H]2O)cc1C	KB-V1 MDR tox inconclusive (no result: SW480 rerep, MCF10A rerep)
CN(C)c1ccc(-c2cc(NCc3cccnc3)ncn2)cc1	none (no result: SW480 rerep, KB-3-1 tox, MCF10A rerep, KB-V1 MDR tox)
Cc1c(Cc2ccccc2)sc(/N=C/c2c(O)ccc3ccccc23)c1C(N)=O	SW480 rerep inconclusive, MCF10A rerep 12µM, PINK1 expr mod inconclusive, KB-V1 MDR tox inconclusive
O=C(NCCNc1ccc([N+](=O)[O-])cc1C(F)(F)F)c1ccccc1	KB-V1 MDR tox 16.4µM
NC(=S)N/N=C/c1ccc(C23CC4CC(CC(C4)C2)C3)cc1	SW480 rerep 7.31µM, KB-3-1 tox inconclusive, MCF10A rerep inconclusive
CN(C)/[N+]([O-])=N/Oc1cc(F)c([N+](=O)[O-])cc1[N+](=O)[O-]	none (no result: SW480 rerep, KB-3-1 tox, MCF10A rerep, KB-V1 MDR tox)
CCCCCNC(=O)C(c1ccc(-c2ccccc2)cc1)n1c(=O)c(-c2cc3ccccc3[nH]2)nc2ccccc21 (centres undefined)	none (no result: SW480 rerep, MCF10A rerep, PINK1 expr mod)
Cn1nccc1C(=O)c1ccc(Cl)cc1	none
O=[N+]([O-])c1ccc(O/N=[N+](\[O-])N2CCN(c3ncccn3)CC2)c([N+](=O)[O-])c1	none (no result: SW480 rerep, KB-3-1 tox, MCF10A rerep, KB-V1 MDR tox)
Cc1c(Cl)cccc1NC(=O)CNc1cccc(S(=O)(=O)N(C)C)c1	KB-V1 MDR tox 16µM
Cc1cc(C)c(C)c(OCCOCCN2CCN(C)CC2)c1	MCF10A rerep 21µM
c1ccc2c(c1)ncn2CCCCOc1ccc2c(c1)CCC2	SW480 rerep inconclusive, KB-3-1 tox inconclusive, MCF10A rerep 21µM, KB-V1 MDR tox inconclusive
Cc1ccc(S(C)(=O)=O)cc1C(=O)N1CC(C(N)=O)Oc2ccccc21 (centres undefined)	none
CCOC(=O)N1CCN(C(=O)CSCC(=O)Nc2nc(-c3ccccc3)cs2)CC1	KB-V1 MDR tox 16µM
Cc1nn(-c2ccc(F)cc2)c(C)c1CNC(=O)c1ccc(-n2cc(NC(=O)c3ccoc3)cn2)cc1	none (no result: SW480 rerep, KB-3-1 tox, MCF10A rerep, KB-V1 MDR tox)
Cc1ccc(NC(=O)CN2CCc3ccccc3C2)cc1S(=O)(=O)N1CCOCC1	KB-V1 MDR tox 8.2µM
COc1ccc(-c2cc(C(=O)OCC(=O)NC3CC3)c3ccccc3n2)cc1	none
Cc1c(Cl)cccc1-c1ccc(CNCCSc2nnnn2-c2ccccc2)o1	none (no result: SW480 rerep, MCF10A rerep)
CCN(C(=O)CCc1nc(-c2ccc(C)cc2)no1)c1cc(C)ccc1C	none (no result: SW480 rerep, MCF10A rerep)
CCN(CC)S(=O)(=O)c1ccc(C)c(NC(=O)CSc2nc3ccc(C)cc3[nH]2)c1	PINK1 expr mod inconclusive, KB-V1 MDR tox 14.6µM (no result: SW480 rerep)
CC(C)Cc1nc2oc3c(NCC4CCCO4)ncnc3c2c2c1CCC2 (centres undefined)	KB-3-1 tox inconclusive, MCF10A rerep inconclusive, KB-V1 MDR tox 10.3µM
Cc1ccc(NC(=O)CC2Sc3ccccc3NC2=O)c(Br)c1 (centres undefined)	none (no result: SW480 rerep, MCF10A rerep)
O=c1c2ccccc2nc(/C=C/c2cccc([N+](=O)[O-])c2)n1CCO	KB-V1 MDR tox inconclusive
Cc1cccc(-n2ncc3c(NNC(=O)c4ccccc4Cl)ncnc32)c1	KB-V1 MDR tox inconclusive (no result: SW480 rerep, MCF10A rerep)
Cc1ccc(S(=O)(=O)N2CCN(C(=O)CSC3CCCC3)CC2)c(C)c1	KB-V1 MDR tox 4.1µM
C[C@H](CO)N1C[C@H](C)[C@H](CN(C)S(=O)(=O)c2ccc(C#N)cc2)OCc2cnnn2CCCC1=O	none (no result: SW480 rerep, MCF10A rerep)
CCOC(=O)c1c(CSc2ccccc2)n(C)c2cc(Br)c(OCC(O)CNC(CO)(CO)CO)cc12 (centres undefined)	SW480 rerep inconclusive, KB-3-1 tox inconclusive, MCF10A rerep 21µM
CN(C)c1ccc(/C=C2\N=C(C(C)(C)C)OC2=O)cc1	none
Cc1nc(N2CCN(C(=O)c3ccco3)CC2)c2c3c(sc2n1)CCC3	KB-3-1 tox inconclusive, KB-V1 MDR tox 8.2µM
O=C(CN1C(=O)CCn2nc(-c3ccccc3)cc21)NCc1ccc(Cl)cc1	none (no result: SW480 rerep, MCF10A rerep)
COc1cccc(/C=N/Nc2snc(SC)c2C#N)c1O	KB-3-1 tox 13µM, PINK1 expr mod 12.6µM, KB-V1 MDR tox 16.4µM
NC(Cc1ccc(C(F)(F)F)cc1)c1csc(Nc2ccc(C(=O)c3ccccc3)cc2)n1 (centres undefined)	KB-3-1 tox inconclusive, KB-V1 MDR tox 23.1µM (no result: SW480 rerep, MCF10A rerep)
CC1CN(CC(O)COC(c2ccccc2)c2ccccc2)CC(C)O1 (centres undefined)	SW480 rerep inconclusive, MCF10A rerep inconclusive, KB-V1 MDR tox 20.6µM
Cc1ccc(C(C)C)c(OCC(=O)Nn2c(C)nc3ccccc3c2=O)c1	none
CCNC(=S)NNC(=O)c1cc(-c2ccc(OC)cc2)nc2ccccc12	KB-3-1 tox inconclusive, KB-V1 MDR tox 9.2µM (no result: SW480 rerep)
COc1ccc(C(=O)NNC(=S)NC(=O)c2ccc(F)cc2)cc1Br	KB-V1 MDR tox inconclusive
CCOC(=O)c1cnc(SCC(=O)c2ccc3c(c2)OCCO3)nc1N	none
Cc1cc(NC(=O)Cc2csc(-c3ccccc3)n2)ccc1Br	KB-3-1 tox inconclusive, KB-V1 MDR tox 18.4µM
Cc1ccc(Cn2nc(C)c(NC(=O)CSc3nc4c(c(C(F)(F)F)n3)CCc3ccccc3-4)c2C)cc1	KB-3-1 tox inconclusive, MCF10A rerep inconclusive, KB-V1 MDR tox 4.11µM
C=CCn1c(SCc2nc3sc4c(c3c(=O)[nH]2)CCCC4)nc2ccccc2c1=O	MCF10A rerep 10.3µM, PINK1 expr mod inconclusive, KB-V1 MDR tox 2.06µM
CC(=O)Nc1ccc2nc(NC(=O)c3ccc([N+](=O)[O-])o3)sc2c1	SW480 rerep 3.3µM, KB-3-1 tox 9.2µM, MCF10A rerep 0.65µM, KB-V1 MDR tox 16µM
CN(C)c1ccc(C=NNC(=S)Nc2ccc(F)cc2)cc1	SW480 rerep inconclusive, MCF10A rerep 20.6µM
Cc1cc2[nH]c(=O)c(=O)[nH]c2cc1S(=O)(=O)N1CCN(c2cccc(Cl)c2)CC1	KB-V1 MDR tox inconclusive
Cc1cc(C)c(S(=O)(=O)Nc2cnc3ccccc3c2)c(C)c1	KB-V1 MDR tox 14.6µM
Cc1ccc2nc(SCC(=O)Nc3cc(C(F)(F)F)ccc3N3CCOCC3)[nH]c2c1	SW480 rerep 5.17µM, KB-3-1 tox 0.82µM, MCF10A rerep 0.581µM, KB-V1 MDR tox inconclusive
Cc1nn2c(-c3cccc(NC(=O)c4ccccc4)c3)nnc2c2ccccc12	none (no result: SW480 rerep, KB-3-1 tox, MCF10A rerep, KB-V1 MDR tox)
O=C(Nc1cccc(C(=O)O)c1)/C(=C\c1ccccc1)NC(=O)c1ccco1	KB-V1 MDR tox inconclusive (no result: SW480 rerep, MCF10A rerep)
CCc1ccccc1NC(=O)CN(C)C(=O)CSc1nc2cc(Cl)ccc2s1	SW480 rerep inconclusive, KB-V1 MDR tox 14.6µM
O=C(CCN1C(=O)/C(=C/c2ccccc2Cl)SC1=S)NCCCN1CCOCC1	SW480 rerep inconclusive, KB-3-1 tox 14.6µM
CCN(CC(=O)Nc1ccccc1OC)C(=O)C1CCCC1	KB-V1 MDR tox 13µM
